According to PubChem BioAssay AID1159580 (chemical genetic matrix, 2015):
Screen size: about 5,500 compounds; about 2,000 (36%) were called active. Roughly 18% stayed inconclusive and do not appear here. Cut-off read from the data, not from the text of the source: active = normalized growth mostly below about 0.91 (no sharp cut-off); inconclusive = no clear call, values can overlap the other calls; inactive = mostly above about 0.92. This is one part of the list.

Experiment: chemical genetic growth profiling, strain panel (AID 1159580);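 note: tested at 20 µM; growth read once vehicle control cultures reached saturation at 30 °C; 1 = growth at the plate median or of vehicle wells; lower values mean less growth of the strain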
Conditions: S. cerevisiae deletion strains, growth OD

Measured: normalized growth

COc1ccc(NC(=O)/C=C/c2ccc(Cl)cc2)cc1
inactive: locus YAL013W, strain DEP1, active compounds read low 0.992 | locus YAL040C, strain CLN3, active compounds read low 0.958 | locus YCL061C, strain MRC1 (second series), active compounds read low 1 | locus YDR150W, strain NUM1, active compounds read low 1 | locus YDR363W, strain ESC2, active compounds read low 1.01 | locus YER002W, strain NOP16, active compounds read low 0.956 | locus YGR229C, strain SMI1, active compounds read low 0.986 | locus YJR075W, strain HOC1, active compounds read low 0.98 | locus YMR307W, strain GAS1, active compounds read low 1.02 | locus YNL175C, strain NOP13, active compounds read low 0.966 | locus YNL197C, strain WHI3, active compounds read low 0.977 | locus YNL224C, strain SQS1, active compounds read low 1 | locus YOR083W, strain WHI5 (second series), active compounds read low 0.961 | locus YPL241C, strain CIN2, active compounds read low 1.01
